The source of these data is PubChem BioAssay AID1063 (University of Pittsburgh Molecular Library Screening Center, 2008).

In all, about 200,000 compounds went through this assay and about 18,000 (9%) were called active. Rule as the data show it: active = inhibition above about 50%; inactive = the rest. Many of the other results were omitted from the sample, so actives are more common in it than they were.

The nature of this experiment: antileishmanial activity against promastigotes – primary screen (AID 1063).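 Also: promastigotes grown with compound for 44 hours at 28 °C.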 As to conditions: Leishmania major promastigotes, resazurin fluorescence viability; at 10 µM; hits give high values.
A word on the inhibition: it is the relative decrease from the control value, in per cent. Turning to `CN(C)C(=O)Oc1cc(=O)n2c3c(cccc13)CCC2`, the inhibition was 23.7% (inactive).
In the case of `Cc1ccc(-c2nn(CCC#N)cc2C(=O)O)cc1C`, the inhibition was -5.5% (inactive).
For `CCN(N=Nc1nonc1OC)c1nonc1OC`, the inhibition was 0.16% (inactive).
For `O=C(COC(=O)c1ccccc1)Nc1ccc(Cl)cc1C(=O)c1ccccc1`, the inhibition is -3.5% (inactive).
The result for `CC(=NCc1ccc2c(c1)OCO2)c1c(O)[nH]c(=O)[nH]c1=O` reads -2.64% (inactive); that for `COc1cccc(N2C(=O)NC(=O)/C(=C\c3ccc([N+](=O)[O-])s3)C2=O)c1`, 93.6% (active); that for `O=C(NCC(c1cccnc1)N1CCN(c2ccccc2)CC1)Oc1ccccc1` (stereo not given), 86.7% (active).
`Cc1ccnc(-n2c(C)cc(/C=C3\C(=O)NC(=S)N(C)C3=O)c2C)c1`: the inhibition is 70% (active).
Consider `CCCn1c(C(=O)c2ccccc2OC)nc2ccccc21`, for which the inhibition is 15% (inactive).
Turning to `CCOC(=O)C(O)(c1ccc(N=Cc2ccccc2O)c(C)c1)C(F)(F)F` (stereo not given), the inhibition is -7.14% (inactive).
Turning to `OC(Cn1c2ccccc2c2ccccc21)C[n+]1ccccc1` (stereo not given), the inhibition was 1.49% (inactive).
Consider `CCOC(=O)C(O)(c1ccc(N)c(OC)c1)C(F)(F)F` (stereo not given), for which the inhibition is -13.8% (inactive).
Regarding `C=CCn1c(O)c(/C=N/N2CCOCC2)c(=O)[nH]c1=S`, the inhibition was -4.94% (inactive).
In the case of `COc1ccccc1N=C1SCCCN1C` it was -5.49% (inactive).
As to `CN1C2C=C(N(C(=O)c3ccc(Cl)cc3)c3ccccc3)CC1CC2` (stereo not given), the inhibition was -6.27% (inactive).
For `CCCCC(=O)N/N=C/c1c(O)n(CC)c(=S)n(CC)c1=O`, the inhibition is -5.9% (inactive).
With `C[N+]12CN3CN(CN(C3)C1)C2`, the inhibition is 93.8% (active).
As for `Cc1cc(C=C2C(=O)NC(=O)NC2=O)c(C)n1-c1ccncc1`, the inhibition is 0.48% (inactive).
`COc1ccc(NC(=O)N2CCC3(CC2)OCCO3)c(OC)c1`: the inhibition was -0.24% (inactive).
As for `CCN(CC)P(=O)(Oc1cccc(C)c1)N(CC)CC`, the inhibition is 22.5% (inactive).
As for `CCOCCc1c(O)[nH]c(=S)[nH]c1=O`, the inhibition was -2.27% (inactive).
In the case of `COC(=O)C(c1ccccc1)N1CCCCCC1` (stereo not given) it was -3.28% (inactive); in that of `O=C(CCN1CCCCC1)NCC(=O)Nc1ccc(Br)cc1C(=O)c1ccccc1`, 91.4% (active); in that of `CN1CCN(c2cc(N3CCNCC3)ccc2[N+](=O)[O-])CC1`, 44% (inactive).
In the case of `CNP1(NC)=Nc2nn(-c3ccccc3)c(N)c2C(c2ccccc2)=N1` it was -6.36% (inactive); in that of `O=C1/C(=C\c2ccc3c(c2)OCO3)N2CCC1CC2`, 4.04% (inactive).
The result for `Nc1ccc(C(=O)N/N=C2/CN3CCC2CC3)cc1` reads -7.96% (inactive); that for `Cc1ccccc1N1C(=O)NC(=O)/C(=C\c2cc(C)n(C)c2C)C1=O`, 2.98% (inactive).
As to `O=C(OCCN1CCOCC1)C1(c2ccccc2)CCCC1`, the inhibition is 1.57% (inactive).
Consider `O=C(NC(c1ccc(Cl)cc1)P(=O)(Oc1ccccc1)Oc1ccccc1)OCc1ccccc1` (stereo not given), for which the inhibition was 10.2% (inactive).
Take `CCOC(=O)c1c(N)n(Cc2ccccc2)c2nc3ccccc3nc12`: the inhibition is 100% (active).
For `c1cc2c(cc1CCNC1CCCCCC1)OCO2`, the inhibition is 95.2% (active).
Turning to `Cc1ccsc1C(=O)C1CCCN(Cc2ccc(O)cc2)C1` (stereo not given), the inhibition was 83.9% (active).
On to `CN(C)/C=C(\C=[N+](C)C)c1[nH]ncc1[N+](=O)[O-]`, for which the inhibition is -3.98% (inactive).
`CC(C)(C)[C@]1(O)C[C@@H]2OC(=O)C[C@@]23C(=O)O[C@@H]2OC(=O)[C@H](O)[C@]213`: the inhibition is -6.51% (inactive).
For `CCOC(=O)C1(CCc2ccccc2)CCN(Cc2ccco2)CC1`, the inhibition is 9% (inactive).
On to `O=C1NC(=O)N(c2ccc(F)cc2)C(=O)/C1=C/c1ccc2c(c1)CCCN2Cc1ccccc1`, for which the inhibition was 7.8% (inactive).
The result for `CCCOC(=O)C1C2c3ccccc3C(c3ccccc32)C1C(=O)O` (stereo not given) reads -5.51% (inactive).
For the molecule `CC(=O)N(C1=NCCCS1)c1ccccc1F`, the inhibition was -4.7% (inactive).
With `CC(C)CN1CCN(Cc2ccccc2C(F)(F)F)CC1CCO` (stereo not given), the inhibition was 1.28% (inactive).
Consider `CC1=CC(=Cc2sc3ccccc3[n+]2C)C=C(C)O1`, for which the inhibition was 100% (active).
Regarding `CN1CCN(C(=O)COc2ccc(C(C)(C)C)cc2Br)CC1`, the inhibition was 59.9% (active).
Turning to `CC(C(=O)Nc1ccc(Cl)cc1Cl)N1CC=C(c2ccccc2)CC1` (stereo not given), the inhibition was -2.71% (inactive).
`CC[N+]1(C)CCCC(OC(=O)C(O)(c2ccccc2)c2ccccc2)C1` (stereo not given): the inhibition is -2.17% (inactive).
For `CN(C)c1ccc(/C=C2\CC3C4CC=C5CC(O)CCC5(C)C4CCC3(C)C2=O)cc1` (stereo not given), the inhibition is 37% (inactive).
In the case of `CCNc1nc2[nH]c(=O)c3c(c2s1)OC(N)=C(C#N)C3c1cccs1` (stereo not given), the inhibition is 56.6% (active).
`C=CCN(CC=C)C(=O)Nc1ccc(OCC)cc1`: the inhibition is -9.24% (inactive).
In the case of `NC(=O)Cn1cc(C(=O)c2ccccc2F)c2ccccc21` it was -6.3% (inactive).
In the case of `Cc1cc(C)cc(NC(=S)NC2CC3CCCC(C2)N3Cc2cccs2)c1` (stereo not given), the inhibition is 87.3% (active).
For `CCOC(=O)c1c(N)n(CCN2CCOCC2)c2nc3ccccc3nc12`, the inhibition was 24.6% (inactive).
With `O=C(Cc1ccccc1[N+](=O)[O-])N1CCN(Cc2ccc3c(c2)OCO3)CC1`, the inhibition is 48% (inactive).
As for `CN(C)C(=O)NC(O)C(Cl)(Cl)Cl` (stereo not given), the inhibition was -1.83% (inactive).
Turning to `O=C(CN1CCCC1=O)NCCc1ccccc1`, the inhibition was -2.62% (inactive).
Regarding `CNC(=S)N/N=C1\C2CN3CCN(C2)CC1(c1ccccc1)C3`, the inhibition was -5.87% (inactive).
On to `c1ccc2sc(C3CCCNC3)nc2c1` (stereo not given), for which the inhibition was 31.9% (inactive).
On to `COc1ccc(NC(=O)c2cn(CCC#N)nc2-c2ccc([N+](=O)[O-])cc2)cc1`, for which the inhibition is -5.27% (inactive).
Take `COP(=O)(OC)C(NC(=O)c1ccc(C)cc1)C(Cl)(Cl)Cl` (stereo not given): the inhibition is -7.25% (inactive).
As to `Cc1nc2ccccn2c1P(=S)(N1CCCCC1)N1CCCCC1`, the inhibition was 97.4% (active).
Consider `Cc1ccc(-c2nc3ccccc3c(=O)n2-c2ccc(Br)cn2)cc1`, for which the inhibition is 3.21% (inactive).
With `CSC1=NP(=S)(SC)N(C)c2nc3n(c21)CCC3` (stereo not given), the inhibition was 2.74% (inactive).
As for `O=C(CN1CCCCC1)Nc1ccc(Br)cc1C(=O)c1ccccc1Cl`, the inhibition is 11.2% (inactive).
In the case of `Cc1ccc(Cn2nnnc2CN2CCC(n3nnc4ccccc43)CC2)cc1`, the inhibition was 4.28% (inactive).
Take `Cc1cc(/C=C2/C(=O)NC(=O)N(Cc3ccco3)C2=O)c(C)n1-c1ccc(C(=O)O)cc1`: the inhibition is -6.68% (inactive).
In the case of `Cc1cccc(N2C(=O)NC(=O)/C(=C\c3cnn(-c4ccccc4)c3)C2=O)c1`, the inhibition was -2.18% (inactive).
In the case of `CN(C)P(=S)(Nc1ccccc1)C(Cl)(Cl)Cl` (stereo not given) it was 28.1% (inactive); in that of `Cc1cccc2c(CCN)c[nH]c12`, 0.35% (inactive).
The result for `COc1ccc(CN2C(=O)NC(=O)/C(=C\c3ccc(OC)c(OC)c3OC)C2=O)cc1` reads -6.27% (inactive).
For `N#Cc1ccc(Cn2cc(C(=O)c3ccco3)c3ccccc32)cc1`, the inhibition was 93.3% (active).
Turning to `COC(=O)N1C(c2ccccc2)C1c1ccccc1` (stereo not given), the inhibition was -7.32% (inactive).
As for `Fc1ccc(N2CCN(Cc3ccc4c(c3)OCO4)CC2)cc1`, the inhibition is 44.5% (inactive).
`CN(C)c1nc(N(C)C)nc(N(C#N)CCCl)n1`: the inhibition was -4.48% (inactive).
In the case of `Cc1nc2ccc(N3CCN(C)CC3)cc2nc1C` it was 3.66% (inactive); in that of `CC(C)(C)c1ccc(CN2C(=O)CN=C(c3ccccc3)c3ccccc32)cc1`, 97.3% (active).
Turning to `N=c1ccccn1Cc1ccccc1`, the inhibition was -0.35% (inactive).
As for `CN(C)CCCN=Cc1c(O)n(Cc2ccco2)c(=O)[nH]c1=O`, the inhibition is -6.14% (inactive).
